{
  "source": "paper PMC6792352",
  "about": "“Limited Chemical Structural Diversity Found to Modulate Thyroid Hormone Receptor in the Tox21 Chemical Library” (Environmental Health Perspectives, 2019)",
  "tested_on": "thyroid hormone receptor (endogenous TRα and TRβ)",
  "design": "species or system GH3-TRE-Luc (rat pituitary); GH3-TRE-Luc luciferase reporter, antagonist mode against 1 nM T3, loss of signal, qHTS",
  "key": {"[1]": {"conditions": "read-out: Average AC50 (uM) GH3-TRE-Antag, antagonist mode, 1 nM T3, no GH3 cytotoxicity hit"}, "[2]": {"conditions": "read-out: Average AC50 (uM) GH3-TRE-Antag, antagonist mode, 1 nM T3, no GH3 cytotoxicity hit, Average AC50 (uM) GH3-TRE-Antag, 24 h"}},
  "note": "Counter-ions that a name gives are not always drawn. Like-named read-outs stand apart in the source and are kept apart here.",
  "data": [
    {"smiles": "OC[C@H]1O[C@@H](n2cnc3c(=S)nc[nH]c32)[C@H](O)[C@@H]1O", "note": "[Thioinosine]", "values": [
      {"measurement": "AC50", "setting": "[1]", "value": 21.8, "unit": "µM"}
    ]},
    {"smiles": "Cc1cccc(C(C)(C)C)c1O", "note": "[2-tert-Butyl-6-methylphenol]", "values": [
      {"measurement": "AC50", "setting": "[1]", "value": 75.7, "unit": "µM"}
    ]},
    {"smiles": "CC(C)(C)C(=O)OCOP(=O)(COCCn1cnc2c(N)ncnc21)OCOC(=O)C(C)(C)C", "note": "[Adefovir dipivoxil]", "values": [
      {"measurement": "AC50", "setting": "[1]", "value": 46.6, "unit": "µM"}
    ]},
    {"smiles": "CC(C)(C)NC(=O)[C@H]1CC[C@H]2[C@@H]3CC[C@H]4NC(=O)C=C[C@]4(C)[C@H]3CC[C@]12C", "note": "[Finasteride]", "values": [
      {"measurement": "AC50", "setting": "[1]", "value": "> 20", "unit": "µM"}
    ]},
    {"smiles": "CCCCCCCCCCCCSC#N", "note": "[Lauryl thiocyanate]", "values": [
      {"measurement": "AC50", "setting": "[1]", "value": 42.6, "unit": "µM"}
    ]},
    {"smiles": "OCCN(CCO)c1nc(N2CCCCC2)c2nc(N(CCO)CCO)nc(N3CCCCC3)c2n1", "note": "[Dipyridamole]", "values": [
      {"measurement": "AC50", "setting": "[1]", "value": 24.3, "unit": "µM"}
    ]},
    {"smiles": "CCCCCCCCCCCCOS(=O)(=O)O", "note": "[Ammonium dodecyl sulfate]", "values": [
      {"measurement": "AC50", "setting": "[2]", "value": 80.2, "unit": "µM"}
    ]},
    {"smiles": "CCCCCCn1cc[n+](C)c1", "note": "[1-Hexyl-3-methylimidazolium bromide]", "values": [
      {"measurement": "AC50", "setting": "[2]", "value": 47.7, "unit": "µM"}
    ]},
    {"smiles": "CC(C)c1c(C(=O)Nc2ccccc2)c(-c2ccccc2)c(-c2ccc(F)cc2)n1CC[C@@H](O)C[C@@H](O)CC(=O)O", "note": "[Atorvastatin calcium]", "values": [
      {"measurement": "AC50", "setting": "[2]", "value": 14.2, "unit": "µM"}
    ]},
    {"smiles": "Nc1ccc2cc3ccc(N)cc3nc2c1", "note": "[Proflavin hydrochloride]", "values": [
      {"measurement": "AC50", "setting": "[2]", "value": 3.25, "unit": "µM"}
    ]},
    {"smiles": "C=CCOC(Cn1ccnc1)c1ccc(Cl)cc1Cl", "note": "(stereo not shown) [Imazalil sulfate]", "values": [
      {"measurement": "AC50", "setting": "[1]", "value": 28.4, "unit": "µM"}
    ]},
    {"smiles": "CCCCCC[n+]1ccccc1", "note": "[1-Hexylpyridinium trifluoromethanesulfonate]", "values": [
      {"measurement": "AC50", "setting": "[2]", "value": 45.4, "unit": "µM"}
    ]},
    {"smiles": "O=C(COc1ccc(Cl)cc1)OCCNC12CC3CC(CC(C3)C1)C2", "note": "[Adafenoxate]", "values": [
      {"measurement": "AC50", "setting": "[1]", "value": 26, "unit": "µM"}
    ]},
    {"smiles": "CCCCCC[n+]1ccccc1", "note": "[1-Hexylpyridinium chloride]", "values": [
      {"measurement": "AC50", "setting": "[2]", "value": 71.1, "unit": "µM"}
    ]},
    {"smiles": "CC/C=C(\\C(=O)N[C@@H]1C(=O)N2C(C(=O)OCOC(=O)C(C)(C)C)=C(COC(N)=O)CS[C@H]12)c1csc(N)n1", "note": "[Cefcapene pivoxil hydrochloride]", "values": [
      {"measurement": "AC50", "setting": "[1]", "value": 49.5, "unit": "µM"}
    ]},
    {"smiles": "CCC(C)(C)c1ccc(O)cc1", "note": "[4-(2-Methylbutan-2-yl)phenol]", "values": [
      {"measurement": "AC50", "setting": "[1]", "value": "> 50", "unit": "µM"}
    ]},
    {"smiles": "CCOc1ccc(Cc2nccc3cc(OCC)c(OCC)cc23)cc1OCC", "note": "[Ethaverine hydrochloride]", "values": [
      {"measurement": "AC50", "setting": "[1]", "value": 8.58, "unit": "µM"}
    ]},
    {"smiles": "CC[C@@H]1/C=C(\\C)C[C@H](C)C[C@H](OC)[C@H]2O[C@@](O)(C(=O)C(=O)N3CCCC[C@H]3C(=O)O[C@H](/C(C)=C/[C@@H]3CC[C@H](Cl)[C@H](OC)C3)[C@H](C)[C@@H](O)CC1=O)[C@H](C)C[C@@H]2OC", "note": "[Pimecrolimus]", "values": [
      {"measurement": "AC50", "setting": "[1]", "value": 16, "unit": "µM"}
    ]},
    {"smiles": "O=C(O)C[C@H](O)C[C@H](O)/C=C/c1c(C2CC2)nc2ccccc2c1-c1ccc(F)cc1", "note": "[Pitavastatin calcium]", "values": [
      {"measurement": "AC50", "setting": "[1]", "value": 46.3, "unit": "µM"}
    ]},
    {"smiles": "CCCC(=O)N1CCCN(c2nc(N)c3cc(OC)c(OC)cc3n2)CC1", "note": "[Bunazosin hydrochloride]", "values": [
      {"measurement": "AC50", "setting": "[1]", "value": 47.9, "unit": "µM"}
    ]},
    {"smiles": "O=C(CS)OCCOC(=O)CS", "note": "[Ethane-1,2-diyl bis(sulfanylacetate)]", "values": [
      {"measurement": "AC50", "setting": "[1]", "value": 51.5, "unit": "µM"}
    ]},
    {"smiles": "OC[C@H](Cc1cccc(O)c1)[C@H](CO)Cc1cccc(O)c1", "note": "[(-)-Enterodiol]", "values": [
      {"measurement": "AC50", "setting": "[1]", "value": "> 90", "unit": "µM"}
    ]},
    {"smiles": "CCN(C(=O)N(CC)c1ccccc1)c1ccccc1", "note": "[N,N'-Diethylcarbanilide]", "values": [
      {"measurement": "AC50", "setting": "[1]", "value": 45.9, "unit": "µM"}
    ]},
    {"smiles": "Nc1nc(N)c2nc(CNc3ccc(C(=O)N[C@@H](CCC(=O)O)C(=O)O)cc3)cnc2n1", "note": "[4-Aminofolic acid]", "values": [
      {"measurement": "AC50", "setting": "[1]", "value": 25.2, "unit": "µM"}
    ]},
    {"smiles": "CCCCCCCCCCCCNC(=N)N", "note": "[Dodine]", "values": [
      {"measurement": "AC50", "setting": "[1]", "value": 2.89, "unit": "µM"}
    ]},
    {"smiles": "C#CCC(Cc1cnc2nc(N)nc(N)c2n1)c1ccc(C(=O)N[C@@H](CCC(=O)O)C(=O)O)cc1", "note": "(stereo partly shown) [Pralatrexate]", "values": [
      {"measurement": "AC50", "setting": "[1]", "value": 0.687, "unit": "µM"}
    ]},
    {"smiles": "CCOc1ccc(O)cc1", "note": "[4-Ethoxyphenol]", "values": [
      {"measurement": "AC50", "setting": "[1]", "value": 82.5, "unit": "µM"}
    ]},
    {"smiles": "Clc1cc(C(Cl)(Cl)Cl)cnc1Cl", "note": "[2,3-Dichloro-5-(trichloromethyl)pyridine]", "values": [
      {"measurement": "AC50", "setting": "[1]", "value": 40.5, "unit": "µM"}
    ]},
    {"smiles": "O=c1[nH]c(=O)n([C@H]2C[C@H](O)[C@@H](CO)O2)cc1C(F)(F)F", "note": "[Trifluridine]", "values": [
      {"measurement": "AC50", "setting": "[1]", "value": 23.4, "unit": "µM"}
    ]},
    {"smiles": "Oc1ccc2ccc3cccc4ccc1c2c34", "note": "[1-Hydroxypyrene]", "values": [
      {"measurement": "AC50", "setting": "[1]", "value": 55.7, "unit": "µM"}
    ]},
    {"smiles": "Cc1ccc(C(C)c2ccc(C)c(C)c2)cc1C", "note": "[1,1-Bis(3,4-dimethylphenyl)ethane]", "values": [
      {"measurement": "AC50", "setting": "[1]", "value": 70.8, "unit": "µM"}
    ]},
    {"smiles": "CCCOc1ccc(C(=O)OCCN(CC)CC)cc1N", "note": "[Proparacaine hydrochloride]", "values": [
      {"measurement": "AC50", "setting": "[1]", "value": "> 50", "unit": "µM"}
    ]},
    {"smiles": "C[C@]12CCC(=O)C=C1CC[C@@H]1[C@@H]2CC[C@@]2(C)[C@H]1CC[C@]2(O)C(=O)CO", "note": "[Cortodoxone]", "values": [
      {"measurement": "AC50", "setting": "[1]", "value": 21.8, "unit": "µM"}
    ]},
    {"smiles": "Oc1ccc2c(c1)-c1ccccc1C2", "note": "[3-Hydroxyfluorene]", "values": [
      {"measurement": "AC50", "setting": "[1]", "value": 91.5, "unit": "µM"}
    ]}
  ]
}
